# Peg3 prom inh-1 = Peg3 promoter-driven luciferase inhibitors, primary screen, cell-based, HeLa, luciferase luminescence; inhibition, % at 20 µM; 360,000 compounds, 1.7% hits; AID 588405, 2011; HeLa PEG-Prom luciferase reporter, overnight;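 active = inhibition of at least 50% at 20 µM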
# CF NFkB inh = inhibitors of PAF-induced NF-kB signaling, primary screen, cell-based, GFP fluorescence, uHTS | KKLEB NF-kB-GFP reporter, GFP fluorescence overnight | inhibition, % at 5 µM | 360,000 compounds, 0.86% hits;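 active = at least 50% inhibition at 5 µM, scaled per plate between neutral and stimulator controls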;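 note: PAF is a Pseudomonas aeruginosa culture filtrate used as stimulus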
# HIF-2a block = HIF-2a reporter inhibitors, primary screen, luminescence, 786-0 RCC cells. 786-0 RCC cells HIF-2a reporter, luciferase luminescence, overnight. inhibition, % at 18.8 µM. 360,000 compounds, 0.72% hits. AID 624352, 2012;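 active = inhibition of the luminescence signal of 40% or more relative to plate controls, in a single-dose primary screen at 18.75 µM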
# Shn3 3UTR inh = reduction of Shn3 3'UTR firefly luciferase signal, primary screen, Schnurri-3 inhibitor project, cell-based, Clone20 osteoblasts, set 2; AID 588674, 2011; 360,000 compounds, 0.52% hits; Clone20 osteoblast Shn3 3'UTR firefly luciferase, 24 h; inhibition, % at 12.5 µM;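 active = mean inhibition of at least 75% with every replicate also reaching 75%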
# KKLEB tox = cytotoxicity in KKLEB CF airway cells, primary screen, cytotoxicity control for CF NF-kB inhibitor project, cell-based, uHTS, fluorescence assay plates. KKLEB CF airway cells viability, ATPlite luminescence, overnight; hits give low values; cells stimulated with P. aeruginosa culture filtrate. activity change (cytotoxicity), % at 5 µM. 360,000 compounds, 0.36% hits. AID 602141, 2011;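 active = corrected activity change at or below -50% at 5 µM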
# Peg3 prom inh-2 = Peg3 promoter reporter inhibitors, retest, confirmation, cell-based, HeLa, luciferase reporter, single concentration; shares compounds with Peg3 prom inh-1; HeLa PEG-Prom luciferase reporter, luminescence, overnight; inhibition, % at 20 µM; 1,300 compounds, 84% hits;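 active = at 20 µM dose, 40% or more inhibition averaged across four replicates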
# Numbers stand for hits; n = inactive; x = no result given. In the library only some 2.6% were active in any assay of this set; here they are far more common.
SMILES,Peg3 prom inh-1,CF NFkB inh,HIF-2a block,Shn3 3UTR inh,KKLEB tox,Peg3 prom inh-2
COc1ccc(-c2sc3ccccc3c2C#Cc2cncn2C)cc1,52,n,n,n,n,n
C=CCn1c(C)cc(C2=NNC(=Nc3ccc(C)cc3)SC2)c1C,n,n,n,n,n,x
O=C(N/C(=C/c1cccc([N+](=O)[O-])c1)C(=O)N1CCCCCC1)c1ccco1,n,n,n,n,n,x
Cc1c(C)c2cccnc2c2ncccc12,57,n,n,n,n,43
C[C@@]12C(C[C@H](O)[C@@]34C[C@@H](CCC13)[C@@H](CO)C4=O)[C@](C)(C(=O)O)CC[C@@H]2O (stereo partly specified),n,n,n,n,n,x
Cc1ccc(C(=O)Nc2cc3ccccc3oc2=O)cc1,90,n,49,n,n,62
Cc1sc2nc(C(C)C)nc(SCC(=O)NCc3ccco3)c2c1C,59,n,n,n,n,n
NNC(=O)c1c(O)c2cccc3c2n(c1=O)CCC3,n,n,n,n,n,x
CCC(=O)NC(c1ccc(C)cc1)c1ccc2cccnc2c1O (stereo unspecified),60,n,n,90,n,68
CCOc1ccc(-c2ccc(SC)nn2)cc1,76,n,n,n,-60,45
COc1ccc(-c2cc(=O)oc3cc(OCC(=O)Nc4ccc(CCO)cc4)ccc23)cc1,n,n,n,n,n,x
COc1ccc2c(c1OC)CN1CCc3cc4c(cc3[C@@H]1[C@@H]2O)OCO4,n,n,n,n,n,x
CC(=O)N1CC(=O)N(Cc2ccccc2)/C(=C/c2ccccc2)C1=O,n,n,n,n,n,x
C(=C\c1ccc2ccccc2n1)/c1ccccc1,n,n,n,n,n,x
FC(F)(F)c1cc(-c2ccco2)nc(-n2cnc3ccccc32)n1,n,n,n,n,n,x
CCC(=C(c1ccc(OC)cc1)c1ccc(OC)cc1)c1cn(CC(O)CN2CCN(C)CC2)c2ccccc12 (stereo unspecified),105,n,n,n,n,101
Cc1ccc2sc(N(CCCN(C)C)C(=O)c3ccc(S(=O)(=O)N4CCc5ccccc5C4)cc3)nc2c1C,59,n,n,n,n,57
COc1ccc(NC(=O)c2cc3ccccc3oc2=O)cc1,55,n,n,n,n,n
O=C(CSc1nc2ccccc2c(=O)n1-c1ccccc1Cl)NCC1CCCO1 (stereo unspecified),n,n,n,n,n,x
O=C(NCc1ccccc1F)C(=O)NCC1CCCN1S(=O)(=O)c1ccccc1 (stereo unspecified),n,n,n,n,n,x
CCC(=O)NC(c1cccs1)c1cc(Cl)c2cccnc2c1O (stereo unspecified),56,n,n,n,n,58
COc1ccc(CNC(=O)CN(Cc2ccc(F)cc2)C(=O)CCC(=O)Nc2nccs2)cc1,n,n,n,n,n,x
CCOC(=O)C1(CCCc2ccccc2)CCN(Cc2cn(CC)nc2C)CC1,n,n,n,n,n,x
COc1ccc(/C=C/C(=O)c2ccc3c(c2)OCCO3)cc1[N+](=O)[O-],71,n,n,n,n,80
N/C(=N\OC(=O)c1ccc(Cl)cc1)c1ccccn1,78,n,n,n,n,n
SMILES,Peg3 prom inh-1,CF NFkB inh,HIF-2a block,Shn3 3UTR inh,KKLEB tox,Peg3 prom inh-2
CN(Cc1cc(Cl)cc(Cl)c1)CC(C(=O)c1ccccc1)c1ccccc1 (stereo unspecified),n,n,n,n,n,x
COc1ccccc1NC(=O)C1=C(C)NC(=O)NC1c1cccs1 (stereo unspecified),n,n,n,n,n,x
Cc1cc(C)c2c(N)c3ccccc3nc2n1,87,n,n,n,n,91
Oc1[nH]c2ccc(Br)cc2c1N=NC(=S)Nc1ccc(F)cc1,65,n,n,n,n,67
Cc1cc(NC(c2ccc(Cl)cc2)c2ccc3cccnc3c2O)no1 (stereo unspecified),53,n,n,89,n,63
CC(C)(C)C(=O)Cn1ncc(N2CCCC2)c(Br)c1=O,n,n,n,n,n,x
CC1CN(c2ccc(NC(=S)NNCCC#N)cc2)CC(C)O1 (stereo unspecified),n,n,n,n,n,x
CN(C(=O)c1ccncc1)c1ccccc1,n,n,n,n,n,x
CCOC(=O)Cn1c(C)c(Br)c(=O)c2cccc(C)c21,n,n,n,n,n,x
COc1cc(OC)cc(C(=O)Nc2ccccc2-c2nnn(CC(=O)Nc3cc(C)on3)n2)c1,71,n,n,n,n,n
COc1cc(/C=C/[N+](=O)[O-])ccc1OC(=O)/C=C/c1ccc(F)cc1,103,n,n,n,n,52
CCOc1ccc(OCc2cccc(C(=O)O)c2)cc1,100,n,89,89,n,96
COc1cc(OC)c2cc(C(=O)N/N=C/c3ccccc3O)[nH]c2c1,72,n,n,89,n,59
COc1cccc2sc(N(CCN(C)C)C(=O)/C=C/c3cccs3)nc12,n,n,n,n,n,x
Cc1cc(Br)ccc1NC(=O)CN1C(=O)C2C3CC(c4ccccc4)C(C3)C2C1=O (stereo unspecified),56,n,n,n,n,63
Cc1cccc2c1-c1sc(C(=O)NCCCN3CCCC(C)C3)cc1CO2 (stereo unspecified),76,n,n,n,n,99
Cc1cccc(N2CCN(C(=O)c3c(-c4ccccc4Cl)noc3C)CC2)c1C,n,n,n,n,n,x
C[C@@H]1CN([C@H](C)CO)C(=O)CCCn2nncc2CO[C@@H]1CN(C)C(=O)C1CCCCC1,n,n,n,n,n,x
CCN(CC)C(=O)Cn1cc(C(=O)C2CC2)c2ccccc21,n,n,n,n,n,x
COc1ccc(C(NC(C)=O)c2cc(Cl)c3cccnc3c2O)cc1 (stereo unspecified),64,n,n,90,n,64
